In the library only some 3.3% were active in any assay of this set; here they are far more common.
Gli-Sufu antag = blocks Gli-Sufu signaling in a luciferase reporter | Sufu-KO-LIGHT fibroblasts, Gli luciferase reporter luminescence | inhibition, % at 5 µM | 340,000 tested, 0.74% active;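 active means inhibition above about 55%, limit read from the data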;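 further: 0% = DMSO-treated cells and 100% = wells with medium but no cells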
697 NFkB inh = lowers PMA/ionomycin-induced NF-kB signal in 697 B cells; inhibition, % at 4 µM; 330,000 tested, 0.33% active; 697 B-cell NF-kB luciferase reporter, 16 h; AID 435022; in the data active means inhibition above about 35%
Jurkat NFkB inh = inhibitors of the PMA/ionomycin-induced NF-kB reporter in Jurkat cells. inhibition, % at 4 µM. AID 435003. PMA/ionomycin-induced NF-kB luciferase reporter, luminescence. 330,000 tested, 0.53% active; in the data active means inhibition above about 50%
esBAF inh = inhibitors of esBAF chromatin remodeling in mouse ES cells; Bmi1-luciferase knock-in reporter, 24 h; 100% = twice the neutral-well signal; reporter increase, % at 12.5 µM; 350,000 tested, 2% active; AID 602393; in the data active means activation above about 40%;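 further: 0% = median of the plate's neutral control wells and 100% = double that signal; a rise in the Bmi1 reporter signal indicates esBAF inhibition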
SMARCA2 activ = SMARCA2 function activation, primary screen; MG213 cells, MMTV-luciferase reporter, dexamethasone, overnight; activation, % at 9.1 µM; 370,000 tested, 1% active; AID 652017; in the data active means activation above about 7.8%;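 further: 0% = vehicle wells and 100% = reference activator wells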
An asterisk follows results filed as active; nt = no result shown.

SMILES	Gli-Sufu antag	697 NFkB inh	Jurkat NFkB inh	esBAF inh	SMARCA2 activ
CCOC(=O)c1cnc2c(N=Nc3cccc(Cl)c3)c(N)nn2c1N	nt	nt	nt	nt	1
Nc1nc(-c2ccc3c(c2)OCCO3)cs1	6	-50	-73	51*	5
COc1ccc(NC(=O)Cc2ccc(Cl)c(Cl)c2)cn1	-12	-5	2	nt	-2
O=C(C[C@@H]1C=C[C@@H](NC(=O)Nc2ccc(C(F)(F)F)cc2)[C@@H](CO)O1)NCc1ccccn1	nt	nt	nt	-4	nt
COc1ccc(C2C3=C(Nc4ncnn42)c2ccccc2CCC3)cc1 (stereo not drawn)	2	-11	-17	-3	-1
COC(=O)c1ccc(CSc2ccccc2NC(=S)Nc2cccc(SC)c2)o1	nt	nt	nt	54*	1
C[C@@H]1CCCCO[C@@H](CN(C)C(=O)Nc2ccc(F)cc2)[C@@H](C)CN([C@H](C)CO)C(=O)c2cc(NS(C)(=O)=O)ccc2O1	nt	nt	nt	1	nt
Clc1ccc(/C=N/N2CCN(Cc3ccccc3Cl)CC2)cc1	6	-6	5	0	-2
C[N+](C)(CCOc1ccccc1)Cc1ccccc1 (tested in a mixture with another compound)	13	4	11	-5	-1
Cc1[nH]n(C(N)=S)c(=O)c1N=Nc1ccc(S(=O)(=O)N2CCCC2)cc1	5	-45	-16	53*	-1
O=C(N[C@@H]1CC[C@@H](CCNS(=O)(=O)c2ccc(Cl)cc2)O[C@H]1CO)c1cccnc1	nt	nt	nt	-1	nt
COC(=O)c1ccc(NC(=O)c2cccc(NC(=O)c3ccco3)c2)cc1	-14	1	5	-10	2
COc1cc(SC)ccc1C(=O)Nc1ccc2c(c1)OCO2	-76	nt	nt	31	2
CCCCCC(=O)c1c(C)[nH]c(C(=O)OCC)c1C	nt	-10	-8	nt	4
CCCNC(=O)C[C@@H]1CC[C@@H]2[C@H](COC[C@H](O)CN2C(=O)Nc2ccccc2OC)O1	nt	nt	nt	1	nt
COc1cc2c(cc1NC(=O)C1CCCO1)oc1ccccc12 (stereo not drawn)	-64	-52	-134	57*	3
O=C(NC1CCCC1)c1cccc2c1C(=O)c1ccc(N3CCCCC3)cc1S2(=O)=O	-16	8	-9	50*	-1
CCOC(=O)c1c(S(=O)(=O)Nc2ccc(C)cn2)c(C)n(C)c1C	-2	4	13	-6	7.9*
COc1cccc2sc(NN)nc12	-4	-7	-18	nt	-1
Cc1ccc(C(O)c2ncc(-c3ccc4ccccc4c3)[nH]2)cc1 (stereo not drawn)	nt	nt	nt	53*	1
COc1ccc(N=Nc2c(N)n[nH]c2N)cc1	-53	-10	-31	37	1
Cc1ccc(C2=N/C(=C/N3CCOCC3)C(=O)O2)cc1	-58	-102	-78	52*	1
Clc1ccccc1-c1cc2nc(NCc3ccco3)ccn2n1	nt	nt	nt	72*	1
CCCCN1CCc2c([nH]c3ccccc23)C1=O	1	-48	-65	69*	5
C[C@@H]1CN([C@H](C)CO)C(=O)Cc2cc(N(C)C)ccc2O[C@@H]1CN(C)S(=O)(=O)c1ccc(Cl)cc1	nt	nt	nt	-7	nt
SMILES	Gli-Sufu antag	697 NFkB inh	Jurkat NFkB inh	esBAF inh	SMARCA2 activ
C=CCNC(=O)c1ccc(-c2cccc([N+](=O)[O-])c2)o1	-31	-40	-34	46*	4
COc1ccc(-c2cc3onc(-c4c(Cl)cccc4Cl)c3c(=O)n2C)cc1	-7	-15	0	35	3
CCN(C(=O)CSc1nc2n[nH]c(C)c2c(=N)n1-c1ccc(Cl)c(C)c1)c1cccc(C)c1	9	5	9	10	-2
Oc1c(Cl)cc(Cl)c2cccnc12	-2	nt	nt	5	2
COc1ccc(CNC(=O)C2CC(c3ccc(OC)cc3)=NO2)cc1 (stereo not drawn)	-1	-9	11	-4	2
COc1ccc(C(=O)NCCC2=CCCCC2)cc1OC1CCN(C(C)C)CC1	-14	-6	-37	60*	5
O=C(OCC(=O)N1CCCCC1)c1c[nH]c2ccccc12	-40	-39	-43	35	7.8*
Oc1ccc(CN2CCC(Cc3ccccc3)CC2)c2cccnc12	67*	-154	40	nt	0
COc1ccc(OC)c(N=c2oc3c(OC)cccc3cc2C(=O)NCc2ccco2)c1	1	24	18	11	1
CCC(C)c1ccc(NC(=O)Nc2cccnc2)cc1 (stereo not drawn)	-77	-46	-99	61*	0
CN(C)C(=O)c1cccc(-c2ccc3c(c2)[C@@H]2[C@@H](CCN2C(=O)Cc2ccncc2)[C@@H](CO)N3)c1	nt	nt	nt	5	nt
Cc1ccc(N=Cc2c(O)c3ccccc3n(C)c2=O)cc1	-4	nt	nt	8	0
O=C(O)c1cc2c(cc1NC(=O)c1ccccc1C(F)(F)F)OCCCO2	-6	7	-4	-1	-3
O=C(NCCC1=CCCCC1)c1ccc(=O)oc1	0	10	10	nt	-4
COc1ccc(Cc2nc(-c3ccc(Br)o3)no2)cc1OC	-23	-12	-15	49*	4
Cn1cnc(S(=O)(=O)N2CCCCC2c2cc(C(=O)Nc3ccc(F)c(Cl)c3)no2)c1 (stereo not drawn)	nt	nt	nt	45*	0
CCCN(C)C[C@@H]1OCCCC[C@@H](C)Oc2ccc(NS(=O)(=O)c3ccccc3)cc2C(=O)N([C@H](C)CO)C[C@@H]1C	nt	nt	nt	0	nt
CC(=O)N1[C@@H]2CN(C(=O)c3ccccc3)c3ccccc3[C@@H]2[C@@H]1CO	nt	nt	nt	-2	nt
CCCCOc1cccc(/C=N/NC(=O)c2csc(C)c2C)c1	-16	17	0	13	6
Cc1ccc2c(c1)COc1c3ccc(C(=O)N[C@@H](CO)C(C)C)cc3nn1-2	-98	-79	-77	73*	4
Fc1ccc2cnc(-c3ccccc3F)cc2c1	-16	-93	-64	54*	5
C[n+]1ccccc1/C=C/c1ccc(F)c(F)c1	nt	10	10	1	1
O=C1NC(=Nc2cccc(O)c2)S/C1=C\c1cccnc1	-1	22	2	nt	7.9*
COc1cc(/C=N/n2c(COc3ccccc3)n[nH]c2=S)cc(Br)c1O	8	6	2	-8	-3
C/C(=N\NC(=O)c1cccs1)c1ccc2ccccc2c1	-10	-61	-56	52*	3
CC1(C)Cc2c(sc3nc(-c4cccs4)n(N)c(=O)c23)CO1	-48	-85	-67	73*	-2
CSc1ccc(C(=O)/C=C/c2ccc(N)cc2)cc1	-55	-5	-29	66*	2
c1ccc(-c2cn3c(n2)SCC3)cc1	-20	-13	-9	24	7.8*
Cc1nc2c3cc(Cl)ccc3n(CCN3CCCCC3)c2s1	-11	-21	40	51*	7
